Results taken from publication PMC10954555.

What follows are substances tested against Probable ATP-dependent RNA helicase DDX23 (UniProt Q9BUQ8) (assay: cross-link between two proteins; cross-linking mass spectrometry; other).
Probable ATP-dependent RNA helicase DDX23, sequence (Q9BUQ8 whole entry): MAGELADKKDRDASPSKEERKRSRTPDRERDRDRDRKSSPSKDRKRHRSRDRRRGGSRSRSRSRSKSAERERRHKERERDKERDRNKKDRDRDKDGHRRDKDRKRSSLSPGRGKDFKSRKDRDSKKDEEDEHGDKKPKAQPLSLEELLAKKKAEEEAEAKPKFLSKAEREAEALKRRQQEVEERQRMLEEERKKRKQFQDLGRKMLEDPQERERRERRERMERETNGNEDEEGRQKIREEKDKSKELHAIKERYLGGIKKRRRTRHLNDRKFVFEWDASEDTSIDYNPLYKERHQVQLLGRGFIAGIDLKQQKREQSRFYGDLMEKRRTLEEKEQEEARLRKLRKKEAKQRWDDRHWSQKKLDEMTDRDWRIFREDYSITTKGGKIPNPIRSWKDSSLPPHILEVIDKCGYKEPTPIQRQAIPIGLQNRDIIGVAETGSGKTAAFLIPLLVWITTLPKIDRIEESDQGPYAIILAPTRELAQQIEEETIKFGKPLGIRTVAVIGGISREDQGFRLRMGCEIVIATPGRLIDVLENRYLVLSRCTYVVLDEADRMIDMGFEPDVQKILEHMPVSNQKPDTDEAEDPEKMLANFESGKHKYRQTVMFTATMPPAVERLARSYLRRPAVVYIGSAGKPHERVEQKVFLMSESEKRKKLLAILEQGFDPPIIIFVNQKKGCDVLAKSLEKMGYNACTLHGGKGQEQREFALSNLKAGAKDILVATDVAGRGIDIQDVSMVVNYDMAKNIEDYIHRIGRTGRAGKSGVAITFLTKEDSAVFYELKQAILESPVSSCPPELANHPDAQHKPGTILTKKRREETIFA

Listed as a hit, yes:
U5 small nuclear ribonucleoprotein 200 kDa helicase, O75643
116 kDa U5 small nuclear ribonucleoprotein component, Q15029
Pre-mRNA-processing factor 6, O94906
U4/U6.U5 tri-snRNP-associated protein 1, O43290
